Cycloheximide cs – counter-screen for Shiga toxin inhibitors: cycloheximide protein synthesis inhibition; cell reporter, cycloheximide protein synthesis inhibition counterscreen; max response, %; 300,000 compounds, 12% hits; AID 2314; in the data active = max response mostly above about 13%, no sharp cut-off; inactive = mostly below about 14%; note: read at 38.3 µM for the half of the compounds with a filed dose; 0% is about no effect
Lassa entry inh – Lassa virus entry inhibition. Lassa virus pseudotype entry inhibition, cell reporter. 300,000 compounds, 1.2% hits. Potency, µM (highest dose often 37.9 µM), without a hit: top-dose activity change, negative = inhibition, hits mostly inhibitors; calls by dose curve; tested in HEK293 cells; note: potency is the fitted concentration of half-maximal effect; % is set by controls: 0 for no effect and ±100 for the full control effect; nearly all actives have a fitted effect of over 50% in size
Pf growth 96h – inhibits malaria parasite growth, 96 h | Potency, µM (series often up to 28.7 µM), inactives show at the highest dose activity change, negative = inhibition, hits mostly inhibitors | P. falciparum luciferase reporter growth, 96 h | 320,000 compounds, 6.9% hits; note: potency is the fitted concentration of half-maximal effect; % is set by controls: 0 for no effect and ±100 for the full control effect
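Readout is luminescence from an integrated firefly luciferase in P. falciparum. Red cells, 2% hematocrit and 0.05% parasitemia final, were cultured with compound through two parasite generations (96 hours) at 37 C, 5% CO2.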
MARV entry inh – Marburg virus entry inhibition | AID 540276 | Potency, µM (titrated, usually from 37.8 µM), without a hit: top-dose activity change, negative = inhibition, hits mostly inhibitors | Marburg virus pseudotyped entry inhibition, cell reporter | 300,000 compounds, 1.8% hits; calls by dose curve; tested in HEK293 cells; note: potency is the fitted concentration of half-maximal effect; % is set by controls: 0 for no effect and ±100 for the full control effect
Pf growth 48h – P. falciparum growth inhibition at 48 hours (one generation) | Potency, µM (series often up to 28.7 µM), inactives show top-dose activity change, negative = inhibition, actives largely listed as inhibitors | 310,000 compounds, 5.9% hits | P. falciparum luciferase growth in erythrocytes, 48 h; note: potency is the fitted concentration of half-maximal effect; % is set by controls: 0 for no effect and ±100 for the full control effect
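Growth was read as firefly luciferase luminescence after a 48 h, 37 C, 5% CO2 exposure of compounds to reporter-bearing P. falciparum cultures (0.1% parasitemia, 2% hematocrit final) in Albumax-supplemented RPMI 1640.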
Shiga inhibitor – inhibitors of Shiga toxin in Vero cells. Vero cells, Shiga toxin protein synthesis inhibition reporter. inhibition, % at 38.7 µM. 290,000 compounds, 9.2% hits; in the data active = inhibition mostly above about 28%, no sharp cut-off; inactive = mostly below about 43%; note: 0% is about no effect
* marks the source's active call; other numbers are inactive results; i = inactive; ? = inconclusive; . = no result shown; [ ] = dose if it differs, or a comment. Rows were chosen to be rich in hits. Some 19% of all compounds tested hit in one or more screens of this group. Unless noted, calls come from the whole dose curve; as a rule, active = well fitted inhibition curve with a large enough effect; inconclusive = small, poorly fitted or top-dose-only effect, or another doubt; inactive = no such curve, though single readings can be large or run the other way.

SMILES | Cycloheximide cs | Lassa entry inh | Pf growth 96h | MARV entry inh | Pf growth 48h | Shiga inhibitor
O=C(NC1CCCC1)c1cc(-c2ccccc2O)on1 | 34* | 20% | 19% | 0%[46.1 µM] | -26% | 91*
c1ccc(-c2nnc(-c3ccccn3)c(-c3ccccn3)n2)nc1 | -4 | 0% | ? | ? | ? | 17
CC(OC(=O)/C=C/c1cccc(C(F)(F)F)c1)C(=O)NC1CCCCC1C (stereo unspecified) | . | 18% | 10% | 4%[46.1 µM] | ? | .
O=C(Nc1cccc(C(F)(F)F)c1)c1cc(-c2cccs2)on1 | 23* | 0% | ? | -10% | 60% | 12
CC1CCCCC1NC(=O)COC(=O)c1ccc2c(c1Cl)C(=O)c1ccccc1C2=O (stereo unspecified) | 13 | -13% | 13% | ? | -4% | -8
COC(=O)C(C)Sc1ccc2nnc(CCNS(=O)(=O)c3ccc(C)cc3)n2n1 (stereo unspecified) | 12 | -10%[46.1 µM] | 19% | . | 11% | 15
C/C(=N\N(C)C)C1=C(O)c2ccccc2C1=O | 29* | 7% | 112% | -1% | 77% | 89*
O=C1CCCN=C(Nc2ccc(F)c(Cl)c2)S1 | 12 | 5% | -9% | 5%[46.1 µM] | 9% | 54*
CCOC(=O)c1ccc(NC(=O)Nc2ccc3c(c2)OCCO3)cc1 | 13* | -4% | 14% | 0% | ? | 32*
CCc1ccccc1Nc1nc(N)nc(COC(=O)C2=COCCO2)n1 | . | . | 3% | . | 18% | .
O=C(c1cccs1)N1CCCC(N2CCN(c3ccc(F)cc3)CC2)C1 (stereo unspecified) | 3 | 10%[46.1 µM] | 86% | 1%[46.1 µM] | -8% | -10
COc1cccc(-c2nn(C)c3sc(C(=O)N4CCOCC4)cc23)c1 | 1 | . | 2.3µM* | . | . | 8
O=S(=O)(Nc1ccccn1)c1ccc(C2CCCCC2)cc1 | -3 | 5% | 9.3µM* | 10% | -6% | -11
Cc1ccc(CC2CC(=O)N(CCc3ccccc3)C2=O)cc1 (stereo unspecified) | 19* | ? | 13µM* | -9%[46.1 µM] | 9% | 59
COc1ccc(C(=O)Nc2cccc(S(=O)(=O)NCc3ccco3)c2)cc1 | . | -11% | . | -18% | . | .
COc1ccccc1CC(=O)Nc1cc(Cl)ccc1O | -2 | -13% | ? | 4% | ? | -1
CCc1ccc(NC(=O)c2cc(-c3ccc(F)cc3)on2)cc1 | 3 | . | -6% | . | 21% | 31
COc1cccc(-c2csc(N3CCN(C(=S)NCC(C)C)CC3)n2)c1 | 1 | -16%[46.1 µM] | 15µM* | ? | 13µM* | 16
O=c1[nH]c(NC2CCN(S(=O)(=O)c3ccccc3C(F)(F)F)CC2)nc2c1CCCC2 | -3 | ? | 22% | ? | ? | -3
CC1(C)CC[C@]2(C(=O)O)[C@H](O)C[C@]3(C)C(=CCC4[C@@]5(C)C[C@H](O)[C@H](O)[C@@](C)(CO)C5CC[C@]43C)[C@@H]2C1 (stereo partly specified) | . | . | -5% | . | -27% | .
COc1cc(C2C(C#N)=C(N)Oc3c2ccc2ccccc32)ccc1OCC(=O)Nc1cccc(C)c1 (stereo unspecified) | 4 | 10µM* | 20% | ? | 12µM* | 22
Cc1c(C(=O)N(C)CC(=O)Nc2cccc(F)c2)oc2c(Cl)cccc12 | . | -12% | 1.5µM* | -9% | 2.6µM* | .
COc1ccc(C2CC(=O)N3CN(C4CCCCC4)CSC3=C2C#N)c(OC)c1 (stereo unspecified) | . | 17%[46.1 µM] | . | 5%[46.1 µM] | . | .
Cn1c2c(c(=O)n(C)c1=O)C1(C(=O)Nc3ccccc31)C(C#N)=C(N)O2 (stereo unspecified) | -3 | -1% | 8.3µM* | -1% | 10µM* | -5
CCN(CC)S(=O)(=O)c1ccc(N2CCCC2)c(NC(=O)c2ccc(N3CCCC3=O)cc2)c1 | . | -26% | 12µM* | -12% | 13µM* | .
SMILES | Cycloheximide cs | Lassa entry inh | Pf growth 96h | MARV entry inh | Pf growth 48h | Shiga inhibitor
O=C(Nc1ccccc1)Nc1cc(Cl)cc(Cl)c1 | 25 | ? | . | ? | . | 39
Cc1csc(NC(=O)c2ccco2)n1 | -3 | -12% | -10% | ? | 11% | -4
O=C(NCCN1C(=O)C2C3C=CC(C3)C2C1=O)Nc1cccnc1 (stereo unspecified) | -4 | . | 18% | . | . | -10
CS(=O)(=O)N1CCN(Cc2ccccc2C(F)(F)F)CC1 | 1 | 18% | -10% | 2% | -3% | 1
CCOc1ccc(-c2noc(CCC(=O)O)n2)cc1 | -4 | . | 12µM* | . | . | -16
COc1ccc(-c2ccc3c(N)c(C(=O)NCc4ccc(C)cc4)sc3n2)cc1 | . | ? | . | -2%[46.1 µM] | . | .
O=C(C1CCCN(Cc2cccc(Cl)c2)C1)N1CCCCC1 (stereo unspecified) | 0 | . | -8% | . | . | -2
CCn1nnnc1SCC(=O)Nc1cc(C)on1 | -4 | 4% | 16% | 9%[46.1 µM] | -15% | -1
COc1ccc(OC)c(N(CC(=O)NCCc2ccc(OC)c(OC)c2)S(=O)(=O)c2ccccc2)c1 | -2 | . | 26% | -7%[46.1 µM] | ? | -7
CN(C)c1ccc(/C=C2\CCCCC2=O)cc1 | 14* | . | 322% | 5% | 231% | 28
Cc1cccnc1NC(=S)NC(=O)c1cccs1 | 59* | ? | 181% | ? | -15% | 191*
Cn1cc(/C=N/n2cnc3scc(-c4ccccc4)c3c2=O)c2ccccc21 | -7 | -10% | 3.3µM* | ? | -11% | -12
CCOCCCN(CC(=O)NC1CCCC1)C(=O)C(=O)Nc1ccc2c(c1)OCCO2 | 10 | 15% | 0% | 9%[46.1 µM] | 0% | 35
COC(=O)[C@H](c1ccccc1)N1CCCCCC1 | . | . | . | 10%[46.1 µM] | . | .
CCOc1ccc(S(=O)(=O)N(CC)CC)cc1NC(=O)c1ccc(N2CCCC2=O)cc1 | -2 | ? | ? | 3% | 10µM* | -1
CC(C)CN1C(=O)NC2(CCCc3ccccc32)C1=O (stereo unspecified) | -1 | . | ? | . | -9% | -13
CCCC(=O)Nc1nc(C)c(-c2csc(Nc3ccccc3OC)n2)s1 | -4 | . | 13µM* | . | ? | -5
CC(C)C(NC(=O)c1ccc(S(=O)(=O)N2CCOCC2)cc1)c1nc2ccccc2[nH]1 (stereo unspecified) | -4 | -1% | 13µM* | -2% | -20% | -4
O=[N+]([O-])c1cc([N+](=O)[O-])c(Oc2cccc(Cl)c2Cl)cc1NN1CCCCC1 | 2 | . | ? | . | -10% | -5
COc1ccc(C(=O)Oc2c(Sc3ccc(Cl)cc3)c(C)nn2C(C)(C)C)cc1OC | . | -28%[46.1 µM] | . | 1%[46.1 µM] | . | .
O=C(OCc1ccccc1)c1cn(-c2ccccc2)nc1-c1ccncc1 | 5 | -1% | 9.3µM* | -28% | ? | 7

Screening results from PubChem BioAssay.
